Hits are enriched below; roughly 7.5% of the tested compounds scored in any of these assays.
Luc counter = counter-screen: inhibitors of Kinase-Glo firefly luciferase. Q27757. Kinase-Glo luciferase, ATP luminescence, 8 min. Potency, µM (doses to about 38.3 µM), usual class: inhibitors. 0.28% of 200,000 active; further: nearly all actives have a fitted effect of over 60% in size
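Substrate mix (final 50 mM imidazole pH 7.2, 50 mM KCl, 7 mM MgCl2, 10 uM ATP, 0.01% Tween 20, 0.05% BSA) plus pin-tool compound, then Kinase-Glo detection mix; 8 min ambient, luminescence read.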
NPC1 promoter act = activates the NPC1 promoter; 2.4% of 320,000 active; Huh7 NPC1 promoter luciferase reporter, 24 h; Potency, µM (titrated, usually from 9.22 µM), usual class: activators; further: nearly all actives have a fitted effect of over 60% in size
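Stable NPC1-promoter luciferase Huh7 line; cpd (DMSO) 24 h, 37 °C, 5% CO2; Amplite luciferase reagent 10 min RT; luminescence readout. qHTS format.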
ELG1 genotox = genotoxicity induction in ELG1-luciferase HEK293T cells. 1.3% of 330,000 active. Potency, µM (top dose mostly 46 µM), hits mostly activators. HEK293T ELG1-luciferase reporter, luminescence, 16 h; further: nearly all actives have a fitted effect of over 60% in size
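Step 1: seed 2,000 HEK293T ELG1-luciferase cells per well. Step 2: add compound or DMSO, incubate 16 hr at 37 °C. Step 3: ONE-Glo, 30 min at room temperature, read luminescence.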
SMN2 splice up = enhancers of SMN2 splice variant expression. AID 1458. 2.8% of 210,000 active. Potency, µM (doses to about 46.1 µM), hits mostly activators. HEK293 SMN2-luciferase splicing reporter, luminescence, 30-36 h; further: nearly all actives have a fitted effect of over 55% in size
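qHTS luciferase splicing reporter: luminescence rises when SMN2 exon 7 is included in transfected HEK293 cells. Compound exposure lasted 30-36 h at 37C, with 4.5 mM final sodium butyrate as control, followed by a ONE-Glo read.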
Rab9 promoter act = activates the Rab9 promoter; Huh7 Rab9 promoter-luciferase reporter, luminescence, 24 h; Potency, µM (top dose mostly 9.22 µM), hits mostly activators; 2.8% of 320,000 active; AID 485297; further: nearly all actives have a fitted effect of over 60% in size
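Measured in stably transfected Huh7 cells bearing a Rab9 promoter–luciferase construct: 24 h compound treatment at 37 °C, followed by luminescence detection.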
FLuc counter = inhibits or activates purified firefly luciferase, miR-21 counter-screen; P08659; purified FLuc, Km substrates, luminescence inhibition; Potency, µM (titrated, usually from 57.5 µM), hits mostly inhibitors; 6.9% of 360,000 active; AID 588342; further: nearly all actives have a fitted effect of over 55% in size
Target sequence (P08659 whole entry, looked up): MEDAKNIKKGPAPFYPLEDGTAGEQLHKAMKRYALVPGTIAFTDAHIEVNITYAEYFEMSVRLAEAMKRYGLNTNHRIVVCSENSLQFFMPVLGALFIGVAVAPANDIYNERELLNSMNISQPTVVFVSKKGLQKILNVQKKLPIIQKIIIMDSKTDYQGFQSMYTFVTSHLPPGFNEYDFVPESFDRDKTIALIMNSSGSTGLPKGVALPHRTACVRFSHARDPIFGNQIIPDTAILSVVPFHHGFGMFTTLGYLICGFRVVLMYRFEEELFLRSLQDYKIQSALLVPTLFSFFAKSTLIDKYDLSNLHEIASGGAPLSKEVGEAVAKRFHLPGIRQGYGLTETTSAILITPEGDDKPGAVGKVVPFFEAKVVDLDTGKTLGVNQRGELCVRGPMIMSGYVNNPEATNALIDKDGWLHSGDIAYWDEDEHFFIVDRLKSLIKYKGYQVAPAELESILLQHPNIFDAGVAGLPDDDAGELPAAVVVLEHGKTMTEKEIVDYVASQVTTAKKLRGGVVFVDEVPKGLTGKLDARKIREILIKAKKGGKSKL
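Biochemical qHTS of compounds, final roughly 60 µM downward over six points, against 10 nM purified firefly luciferase using Km concentrations of substrates (10 uM D-luciferin, 10 uM ATP) in Tris acetate pH 7.5 buffer; luminescence output.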
A number is an active result; 0 = inactive; ? = inconclusive; - = no result shown; [ ] = another dose, or the depositor's remark. The call rests on the fitted dose curve; in most records, active means well fitted curve in the direction sought with a large enough effect; inconclusive means small, poorly fitted or top-dose-only effect, or another doubt; inactive means no such curve, though single readings can be large; an effect the other way counts as inactive or inconclusive.

SMILES	Luc counter	NPC1 promoter act	ELG1 genotox	SMN2 splice up	Rab9 promoter act	FLuc counter
Cc1ccc(NC(=O)CN(C)C(=O)c2cc3ccccc3o2)cc1	0	0	0	0	0	0
CCCC(=O)N1CCN(c2nc3ccc(Cl)cc3s2)CC1	-	?	?	-	?	12µM
Cc1ccc(C(=O)O)cc1NC(=S)NC(=O)Cc1ccccc1	0	0	0	0	0	0
COc1ccc(Br)cc1CNC(=O)CSc1cc(=O)n(C)c2ccccc12	-	-	-	0	-	0
CC(=O)c1cccc(NC(=O)Nc2csc3c2CCCC3)c1	-	0	0	-	0	17µM
CCOC(=O)c1ccc(-c2ccc(/C=C(\C#N)c3nc4ccc(C)cc4[nH]3)o2)cc1	-	-	-	0	-	0
N#C/C(=C\c1ccc(-c2ccc(C(=O)O)cc2)o1)c1nc2ccccc2[nH]1	0	3.98µM	0	?	2.51µM	9.53µM
O=C(COC(=O)c1ccc2c(c1)S(=O)(=O)N=C1CCCCCN12)NCCc1ccc(F)cc1	0	0	0	0	0	0
CCN(CC(=O)NCc1ccc(F)cc1)C(=O)CN1CCN(c2cc(Cl)ccc2C)CC1	-	0	0	-	0	0
Cc1ccccc1-c1nnc(SCC(=O)N2CCCc3ccccc32)o1	-	-	-	0	-	?
CCOc1ccccc1NC(=O)c1ccc2c(Cl)c3c(nc2c1)CCC3	-	-	-	0	-	0.85µM
CC1=C(c2ccccc2)[N+](=O)C2(CCCC2)N1[O-]	0	0	0	0	0	0
COC(=O)C1CN(C(=O)C(C)Oc2ccc(C)c(C)c2)c2ccccc2O1 (stereo not drawn)	-	0	0	-	0	0
COc1ccc(C(=O)NCCc2nnc3ccc(SCC(=O)Nc4cc(C)on4)nn23)cc1	0	0	0	0	0	0
CCOC(=O)C1(Cc2ccccc2Cl)CCN(C(=O)c2cnccn2)CC1	-	?	?	-	2.8µM	15µM
Cc1ccc(/C=N/NC(=O)c2ccccn2)o1	0	?	?	?	?	23.9µM
Cc1cc2c(NC(=O)Nc3ccc(C(C)(C)C)cc3)cccc2nn1	-	0	0	-	0	12µM
CCOC(=O)c1[nH]c(C)c(C(=O)/C=C/c2ccc(C(=O)O)cc2)c1C	-	0	0	-	0	13µM
COC(=O)c1ccc(COc2ccc(/C=N/N3CCN(C)CC3)cc2)cc1	0	?	?	5.6µM	1.1µM	24µM
O=C(O)c1cc(-c2ccc(/C=C3/SC(=S)N(Cc4ccccc4)C3=O)o2)ccc1Cl	0	0	0	0	0	?
O=C(Nc1ccc2c(c1)CCC2)Nc1ccccc1F	-	0.447µM	0.411µM	-	0.631µM	0.675µM
Cc1ccc(C)c(NC(=O)CSc2nnc3n2CCCCC3)c1	0	0	0	0	0	0
Cc1cccc(-c2noc(-c3ccno3)n2)c1	-	0	?	-	?	21µM
CC(=O)Nc1ccc(C(=O)NCC(=O)OCc2c(F)cccc2Cl)cc1	0	0	0	?	0	19µM
C(=N\Nc1nc2ccccc2[nH]1)/c1c[nH]c2ccccc12	0	?	?	?	?	7.6µM
SMILES	Luc counter	NPC1 promoter act	ELG1 genotox	SMN2 splice up	Rab9 promoter act	FLuc counter
COc1ccccc1OCC(=O)Nc1cc(NC(=O)COc2ccccc2OC)cc(C(=O)O)c1	-	0	0	-	0	0
Cc1cccc(Nc2nnc(SCC(=O)Nc3cccc(S(=O)(=O)N4CCCCC4)c3)s2)c1	0	0	0	0[1.84 µM]	0	2.69µM
O=C(NCc1ccccn1)c1cccc(S(=O)(=O)Nc2ccccc2Cl)c1	-	0	0	-	0	0
COc1ccc(-c2ncc(CN3CCC(CO)(Cc4cccc(OC)c4)CC3)cn2)cc1	-	0	0	-	0	?
CCCC(=O)Nc1cnc(NC(=O)c2cccc(F)c2)cc1C	7.1µM	0.45µM	0.46µM	2µM	0.63µM	9.5µM
COc1ccc(/C=C/C(=O)c2ccncc2)c2ccccc12	0	0	0	0	0	?
Nc1ccc2oc(=O)c(-c3ccccc3)cc2c1	-	?	?	-	0	?
CCc1nc2ccccc2n1CC(=O)NC1CCS(=O)(=O)C1 (stereo not drawn)	-	-	0	-	-	-
COc1ccc(OCC(=O)Nc2ccc(C(=O)Nc3ccccc3C(=O)O)cc2)cc1	-	0	0	-	0	?
C/C(=N\Nc1ccc([N+](=O)[O-])cc1)c1cccc(N)c1	0	?	0	?	?	19µM
O=C1C(C=Nc2ccc(F)cc2)=C(O)c2ccccc21	?	0.35µM	?	-	0.79µM	0.27µM
O=C(/C=C/c1ccccc1O)c1ccco1	-	0	?	-	0	16.9µM
CC(C)OC(=O)c1cccc(NC(=O)c2ccccc2)c1	0	?	0	?	?	13.5µM
COCCNc1c(-c2ccc(OC)c(OC)c2)nc2ccc(Cl)cn12	0	0	0	-	0	0
CCN(CC)S(=O)(=O)c1cc(C(=O)NC2CCCCC2)ccc1C	0	2.8µM	?	?	4µM	7.6µM
Cc1ccc(C(=O)N(C)c2nnc(-c3ccncc3)s2)cc1	0	?	0	0	?	17µM
CNC(=O)c1ccc(Nc2nc(-c3ccccc3)nc3ccccc23)cc1	-	0	0	-	0	?
CC(C)(C)n1ncc2c(=O)n(CC(=O)c3ccccc3)cnc21	0	?	0	12.6µM	4.47µM	23.9µM
CN(CCC1CCOCC1)C(=O)c1cc(COc2c(F)cccc2F)on1	-	0	0	-	0	0
C/C(=N/NC(=O)c1cccs1)c1ccco1	0	0	?	?	?	16.9µM
O=C(CSc1ccccc1)Nc1nccs1	0	0	0	0	?	0
Cc1ccc(CNC(=O)CSc2nc(=O)n3ccccc3n2)cc1	-	0	0	-	0	0
Cc1ccc(NC(=O)C(=O)c2ccc(C)cc2)cc1	-	0.63µM	4.6µM	-	2.8µM	1.9µM
CCOc1cc(/C=C2\C(=O)N(CCC#N)N=C2C)ccc1OCC(N)=O	0	0	0	0	0	0
CCOC(=O)c1c(-c2ccccc2)oc2ccc(OCC(O)CN(C)C)cc12 (stereo not drawn)	-	0	0	-	0	0
Cc1sc(N/N=C/c2cccs2)nc1-c1ccccc1	0	0	?	0	?	11µM
O=C(CSC1=NCCS1)Nc1nc2c(s1)CCCC2	0	?	0	0	?	16.9µM
COc1ccc(CNC(=O)Cn2ncc3c(=O)oc4ccccc4c32)c(OC)c1	-	-	-	0	-	0
O=S(=O)(c1cccc(F)c1)N1CCN(C(=S)NCC2CCCO2)CC1 (stereo not drawn)	-	0	0	-	0	0
Cc1ccc(S(=O)(=O)c2nnn(-c3ccc(F)c(Cl)c3)c2N)cc1	-	-	-	-	-	0
